Compounds without any hit were thinned out: in the full panel of roughly 83,000, 20% have a hit.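 Negative percent growth values reflect cell death: -40 means 40% of the cells present at the start died, and -100 means all died.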 The source made the active and inactive calls. How the source made its calls: active means growth percent below 10; inactive means the rest.
Assays:
Experiment in all cases: NCI-60 one-dose screen, 48 h (100 = growth as untreated, 0 = no growth, -100 = all killed)
Conditions in all cases: 10 µM
[1] = system: SR leukemia
[2] = system: RPMI-8226 leukemia
[3] = system: OVCAR-8 ovarian
[4] = system: OVCAR-5 ovarian
[5] = system: OVCAR-4 ovarian
[6] = system: SK-OV-3 ovarian
[7] = system: IGROV1 ovarian
[8] = system: OVCAR-3 ovarian
[9] = system: HS 578T breast
[10] = system: NCI/ADR-RES ovarian
[11] = system: T-47D breast
[12] = system: BT-549 breast
[13] = system: MDA-MB-435 melanoma
[14] = system: SW-620 colon
[15] = system: MCF7 breast
[16] = system: HCT-116 colon
[17] = system: HCC-2998 colon
[18] = system: KM12 colon

Measured: growth

O=C1/C(=C/c2ccc3c(c2)OCO3)SC(=S)N1C1c2ccccc2Oc2ccccc21
inactive: [1] 84.1% | [2] 106% | [3] 98.9% | [4] 96.5% | [5] 102% | [6] 107% | [7] 90.6% | [8] 98.1% | [9] 90.9% | [10] 95.4% | [11] 104% | [12] 91.1% | [13] 96.5% | [14] 103% | [15] 91.6% | [16] 92.9% | [17] 80.1% | [18] 96.6%

O=C(O)c1cc([N+](=O)[O-])ccc1Oc1ccccc1
inactive: [1] 91% | [2] 97.8% | [3] 97% | [4] 101% | [5] 104% | [6] 106% | [7] 114% | [8] 105% | [9] 93.8% | [10] 101% | [11] 106% | [12] 92.7% | [13] 94.1% | [14] 96.1% | [15] 99.3% | [16] 102% | [17] 105% | [18] 98.2%

Nc1nc(Cl)nc2c1ncn2C1O[C@H](CO)[C@@H](O)[C@@H]1F (stereo partly specified)
active: [1] 7.7%
inactive: [2] 105% | [3] 27.1% | [4] 47.4% | [5] 80.2% | [6] 34.5% | [7] 53% | [8] 60.7% | [9] 82.5% | [10] 16.6% | [11] 49.3% | [12] 20.4% | [13] 41.5% | [14] 49.7% | [15] 30.7% | [16] 25.3% | [17] 57.3% | [18] 51.4%

S=c1cnc2ccccc2[nH]1
inactive: [1] 103% | [2] 100% | [3] 96.2% | [4] 104% | [5] 105% | [6] 96% | [7] 97.2% | [8] 106% | [9] 91.5% | [10] 98.6% | [11] 81.9% | [12] 103% | [13] 101% | [14] 91% | [15] 72.9% | [16] 88.3% | [17] 67.6% | [18] 93.9%

COc1cc(/C=C/c2cc(/C=C/c3ccc(O)c(OC)c3)n(C(=O)Nc3ccccc3Cl)n2)ccc1O
inactive: [4] 13.2% | [10] 20.8%
active: [1] -17.7% | [2] -22.3% | [3] 1.5% | [5] 6.59% | [6] -33.3% | [7] -6.58% | [8] -26.8% | [9] -4.71% | [11] 4.55% | [12] -26.4% | [13] 4.08% | [14] 6.99% | [15] 4.41% | [16] 1.16% | [17] 2.83% | [18] 0.0939%

COc1ccc(/C=C2\CCCC3C2=Nc2ccccc2NC3c2ccc(OC)cc2)cc1 (stereo unspecified)
inactive: [1] 53.9% | [2] 25.7% | [3] 85.1% | [4] 127% | [5] 77.5% | [6] 89.3% | [7] 96.6% | [8] 86.8% | [9] 87.6% | [10] 86.2% | [11] 101% | [12] 79.6% | [13] 13.8% | [14] 72.2% | [15] 56.1% | [16] 38.1% | [17] 104% | [18] 27.5%

O=C(Nc1ccc(NS(=O)(=O)c2ccc(F)cc2)cc1)C12CC3CC(CC(C3)C1)C2
inactive: [1] 75.5% | [2] 89.3% | [3] 94.7% | [4] 97.1% | [5] 99% | [6] 92.5% | [7] 102% | [8] 98.6% | [9] 94.4% | [10] 85.5% | [11] 76.2% | [12] 93.8% | [13] 95.9% | [14] 99.4% | [15] 78% | [16] 97.8% | [17] 96.4% | [18] 99.4%

Cc1ccc(/C=C2/C(=O)N(C)c3ccc(S(=O)(=O)Nc4ccc(C(C)(C)C)cc4)cc32)s1
inactive: [1] 57.9% | [2] 55.6% | [3] 41.3% | [4] 73% | [5] 44.4% | [6] 89.6% | [7] 70.8% | [8] 88.3% | [9] 88.7% | [10] 55.8% | [11] 80.5% | [12] 97.1% | [13] 83.1% | [14] 96.7% | [15] 72.4% | [16] 55.4% | [17] 87.8% | [18] 82.4%

CC(C)(C)OC(=O)CC(S(=O)(=O)c1ccccc1)S(=O)(=O)c1ccccc1
inactive: [1] 77.9% | [2] 99.3% | [3] 101% | [4] 98.8% | [5] 107% | [6] 101% | [7] 114% | [8] 48.3% | [9] 102% | [10] 107% | [11] 67.1% | [12] 108% | [13] 100% | [15] 97% | [16] 82.5% | [17] 106% | [18] 99.6%
active: [14] -63.9%

Cc1ccc2nc(Cl)c(-c3nc4ccccc4o3)cc2c1
inactive: [1] 88.6% | [2] 97.8% | [3] 99.4% | [4] 97.8% | [5] 99.3% | [6] 104% | [7] 79.2% | [8] 98.3% | [9] 98.6% | [10] 89.4% | [11] 83.9% | [12] 88.5% | [13] 99.8% | [14] 103% | [15] 92.4% | [16] 97.3% | [17] 87.8% | [18] 89.5%

CCOC(=O)c1cc(C(=O)c2ccc(OC)c(OC)c2)n2c1ccc1ccc3cccnc3c12
active: [2] 5.4% | [13] -25.6%
inactive: [1] 23.1% | [3] 29% | [4] 79.7% | [5] 59.2% | [6] 17.8% | [7] 46% | [8] 10.3% | [9] 25% | [10] 21.6% | [11] 47.5% | [12] 33% | [14] 12.8% | [15] 21.8% | [16] 27.2% | [17] 65.7% | [18] 28.8%

CC(C)(C)OC(=O)N1CCc2c(sc3ncnc(N/N=C/c4cccc5ccccc45)c23)C1
active: [2] 2.4% | [10] 8.76% | [13] -11.7% | [15] 2.21%
inactive: [1] 24.1% | [3] 27.6% | [4] 31.8% | [5] 33.4% | [6] 37% | [7] 26.9% | [8] 46.4% | [9] 17.2% | [11] 12.6% | [12] 58.7% | [14] 27.3% | [16] 10.5% | [17] 37.1% | [18] 23.4%

CCOC(=O)c1cc(C(=O)c2ccc(Cl)cc2)n2ccc(-c3cc[n+](CC(=O)c4ccc(OC)cc4)cc3)cc12
active: [1] -27.2% | [14] -29.5% | [15] 1.28% | [16] 5.5%
inactive: [2] 23.4% | [3] 76.7% | [4] 112% | [5] 29.7% | [6] 91.1% | [7] 93.2% | [8] 37.4% | [9] 83.2% | [10] 88.8% | [11] 83.4% | [12] 82.1% | [13] 75.5% | [17] 100% | [18] 64.4%

COc1cccc(-c2nc3sccn3c2-c2cccc(S(C)(=O)=O)c2)c1
inactive: [1] 94.7% | [2] 95.9% | [3] 101% | [4] 96.3% | [5] 107% | [6] 114% | [7] 99% | [8] 113% | [9] 99.3% | [10] 92.5% | [11] 98.7% | [12] 103% | [13] 110% | [14] 104% | [15] 79.6% | [16] 104% | [17] 94% | [18] 109%

Cc1ccc(-c2c3c(N)nc(-c4cccnc4)nc3nc3c2c(C)nn3-c2ccccc2)cc1
inactive: [1] 82.5% | [2] 81.2% | [3] 82% | [4] 90.8% | [5] 50.8% | [6] 66.2% | [7] 103% | [8] 104% | [9] 72% | [10] 90.3% | [11] 81.8% | [12] 100% | [13] 82.7% | [14] 102% | [15] 87.7% | [16] 81.1% | [17] 103% | [18] 97.1%

CC(C)CCN(CCC(C)C)CC(=O)Nc1ccc(S(=O)(=O)c2ccc(NC(=O)CN(CCC(C)C)CCC(C)C)cc2)cc1
active: [1] 3.98% | [2] -22.4% | [14] -1.98% | [16] -54.2%
inactive: [3] 21.8% | [4] 54.3% | [5] 73.7% | [6] 84.3% | [7] 12.1% | [8] 22.7% | [9] 65.3% | [10] 59.3% | [11] 52.7% | [12] 42.2% | [13] 65.7% | [15] 15.3% | [17] 95.8% | [18] 54.5%

OC(CNc1ccnc2cc(Cl)ccc12)CNC1CCCCC1 (stereo unspecified)
inactive: [1] 23.1% | [2] 65% | [3] 87.9% | [4] 87.4% | [5] 76% | [6] 85.1% | [7] 103% | [8] 89.4% | [9] 83.8% | [10] 90.7% | [11] 65.6% | [12] 70% | [13] 52.5% | [14] 92.9% | [15] 75.7% | [16] 68.9% | [17] 64.3% | [18] 83.5%

— PubChem BioAssay (NCI)
